# Measurements: PubChem BioAssay (EPA / NIEHS)
# Records with an inconclusive call do not appear. Active and inactive are the calls of the source. Rule for the calls, unless noted: active = hit-call score of the fitted dose curve at least 0.9, where 1 is the maximum; inconclusive = response in the unintended direction; inactive = score below 0.9.
# Tests used:
# [1] = molecular target: Estrogen receptor beta (Homo sapiens) (UniProt Q92731); assay: OT_ER_ERbERb_0480: Odyssey Thera (OT) 8-hour HEK293T Protein-Complementation Assay for Estrogen Receptor-beta/-beta Homodimer (AID 2283357);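 note: active means signal gain over DMSO baseline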
# Chain of Estrogen receptor beta (Homo sapiens) (Q92731 whole entry, looked up, the tested form may be a part): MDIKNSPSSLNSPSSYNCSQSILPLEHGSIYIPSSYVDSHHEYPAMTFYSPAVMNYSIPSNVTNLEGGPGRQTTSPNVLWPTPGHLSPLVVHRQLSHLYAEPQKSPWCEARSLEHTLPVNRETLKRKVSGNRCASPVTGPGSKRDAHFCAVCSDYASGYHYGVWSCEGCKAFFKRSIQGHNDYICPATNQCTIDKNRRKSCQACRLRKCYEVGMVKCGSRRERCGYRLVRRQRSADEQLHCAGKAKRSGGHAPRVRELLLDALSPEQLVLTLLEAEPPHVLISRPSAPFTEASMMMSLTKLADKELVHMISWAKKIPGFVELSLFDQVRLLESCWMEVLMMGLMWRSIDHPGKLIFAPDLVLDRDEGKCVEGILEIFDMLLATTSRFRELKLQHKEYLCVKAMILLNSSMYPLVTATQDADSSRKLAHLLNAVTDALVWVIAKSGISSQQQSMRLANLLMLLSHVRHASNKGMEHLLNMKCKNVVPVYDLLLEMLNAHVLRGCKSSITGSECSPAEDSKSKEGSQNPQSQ
# Summary of the method: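 Cells (HEK293T, stable ER-beta LBD PCA pair) are treated 8 hours, fixed and Draq5-stained; signal is fluorescence intensity increase relative to vehicle, fitted in the gain direction.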
# [2] = molecular target: Nuclear receptor subfamily 1 group I member 2 (Homo sapiens) (UniProt O75469); assay: NVS_NR_hPXR: NovaScreen (NVS) Nuclear Receptor Binding Assay for human Pregnane X Receptor (PXR) (AID 2283365);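 note: a drop in FRET signal versus DMSO baseline means the compound binds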
# Chain of Nuclear receptor subfamily 1 group I member 2 (Homo sapiens) (O75469 whole entry, looked up): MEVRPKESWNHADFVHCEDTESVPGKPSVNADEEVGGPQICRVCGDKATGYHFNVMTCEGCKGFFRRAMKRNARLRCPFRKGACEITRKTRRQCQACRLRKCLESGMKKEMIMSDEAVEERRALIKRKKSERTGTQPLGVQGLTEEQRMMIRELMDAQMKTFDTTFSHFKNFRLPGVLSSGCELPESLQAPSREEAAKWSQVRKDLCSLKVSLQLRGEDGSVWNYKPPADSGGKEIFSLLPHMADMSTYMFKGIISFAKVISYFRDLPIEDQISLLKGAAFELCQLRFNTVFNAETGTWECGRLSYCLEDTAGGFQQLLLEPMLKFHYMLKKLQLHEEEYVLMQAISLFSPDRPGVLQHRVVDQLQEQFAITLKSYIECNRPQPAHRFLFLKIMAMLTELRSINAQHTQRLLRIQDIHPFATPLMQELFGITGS
# Summary of the method: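 Cell-free binding assay with extracted human PXR protein, read by TR-FRET 2 h after dosing; loss of signal relative to DMSO baseline indicates binding. Primary screen at 25 uM in duplicate, actives retested in concentration series.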
# [3] = molecular target: Estrogen receptor beta (Homo sapiens) (UniProt Q92731); assay: OT_ER_ERbERb_1440: Odyssey Thera (OT) 24-hour HEK293T Protein-Complementation Assay for Estrogen Receptor-beta/-beta Homodimer (AID 2283380);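 note: fluorescence gain from ER beta LBD homodimer complementation read by laser scanning cytometry; scored as signal increase over DMSO baseline for both agonists and antagonists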
# Summary of the method: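 Fluorescence increase, nuclear for agonists or whole-cell for antagonists, relative to DMSO vehicle, quantified by laser scanning cytometer after fixation and Draq5 staining. Readout from 24 h treatment of HEK293T cells carrying complementation-paired ER beta LBD (aa 310-547).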
# [4] = molecular target: rat Mineralocorticoid Receptor (MR), Nr3c2 (gene 25672) (UniProt P22199); assay: NVS_NR_rMR: NovaScreen (NVS) Nuclear Receptor Binding Assay for rat Mineralocorticoid Receptor (MR) (AID 2283355)
# Summary of the method: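 Adrenalectomized rat brain supernatant was dosed with test chemical, then radioligand binding was measured by scintillation counting at 24 h. Initial testing ran in duplicate at 25 uM, followed by concentration series for actives.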
# PGR (gene 5241) = PGR (gene 5241) (UniProt P06401); assay: NVS_NR_hPR: NovaScreen (NVS) Nuclear Receptor Binding Assay for human Progestron Receptor (PR) (AID 2283360);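 note: active means loss of bound radioligand signal versus DMSO baseline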
# Summary of the method: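 Competitive displacement of a labelled radioligand from T47D-derived receptor protein is measured in a cell-free format. Initial testing uses 25 uM in duplicate, with positive and negative controls on every plate.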
# [5] = molecular target: rat Androgen Receptor (AR), Ar (gene 24208) (UniProt P15207); assay: NVS_NR_rAR: NovaScreen (NVS) Nuclear Receptor Binding Assay for rat Androgen Receptor (AR) (AID 2283366)
# Chain of rat Androgen Receptor (AR), Ar (gene 24208) (P15207 whole entry, looked up): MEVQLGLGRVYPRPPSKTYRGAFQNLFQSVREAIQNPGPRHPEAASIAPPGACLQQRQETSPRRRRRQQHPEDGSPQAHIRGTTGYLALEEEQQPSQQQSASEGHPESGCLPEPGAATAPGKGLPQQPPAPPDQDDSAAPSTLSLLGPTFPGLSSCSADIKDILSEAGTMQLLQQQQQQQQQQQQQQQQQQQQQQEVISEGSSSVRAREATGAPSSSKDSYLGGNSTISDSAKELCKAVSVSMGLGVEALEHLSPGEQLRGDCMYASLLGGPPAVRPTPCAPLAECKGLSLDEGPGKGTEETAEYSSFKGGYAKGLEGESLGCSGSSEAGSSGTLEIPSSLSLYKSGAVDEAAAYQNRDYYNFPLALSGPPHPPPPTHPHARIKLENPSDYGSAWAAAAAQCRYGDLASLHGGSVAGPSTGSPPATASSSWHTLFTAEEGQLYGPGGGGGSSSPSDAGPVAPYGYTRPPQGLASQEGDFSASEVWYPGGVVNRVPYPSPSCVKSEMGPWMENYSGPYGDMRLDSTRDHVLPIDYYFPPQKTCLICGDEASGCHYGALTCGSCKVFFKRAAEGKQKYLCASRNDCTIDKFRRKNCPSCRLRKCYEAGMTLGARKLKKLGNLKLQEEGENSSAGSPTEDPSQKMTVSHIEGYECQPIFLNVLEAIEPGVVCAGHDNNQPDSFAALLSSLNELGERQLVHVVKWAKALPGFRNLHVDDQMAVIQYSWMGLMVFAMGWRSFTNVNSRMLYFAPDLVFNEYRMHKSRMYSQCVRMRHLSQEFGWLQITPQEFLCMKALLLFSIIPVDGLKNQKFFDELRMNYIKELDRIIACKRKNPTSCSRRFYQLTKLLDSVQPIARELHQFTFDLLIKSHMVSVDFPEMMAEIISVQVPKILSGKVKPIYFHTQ
# Summary of the method: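 Cell-free radioligand binding on extracts of prostate from testosterone-pretreated rats, read by filter-based scintillation counting 18 h after dosing. Loss of bound signal fitted positively versus DMSO; primary screen in duplicate at 25 uM, actives followed up in concentration series.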
# [6] = molecular target: human Thyroid Receptor Alpha (TRa), THRA (gene 7067) (UniProt P10827); assay: NVS_NR_hTRa_Antagonist: NovaScreen (NVS) Nuclear Receptor Binding Assay for human Thyroid Receptor Alpha Antagonism (TRa) (AID 2283362);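 note: activity is loss of signal relative to DMSO baseline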
# Chain of human Thyroid Receptor Alpha (TRa), THRA (gene 7067) (P10827 whole entry, looked up): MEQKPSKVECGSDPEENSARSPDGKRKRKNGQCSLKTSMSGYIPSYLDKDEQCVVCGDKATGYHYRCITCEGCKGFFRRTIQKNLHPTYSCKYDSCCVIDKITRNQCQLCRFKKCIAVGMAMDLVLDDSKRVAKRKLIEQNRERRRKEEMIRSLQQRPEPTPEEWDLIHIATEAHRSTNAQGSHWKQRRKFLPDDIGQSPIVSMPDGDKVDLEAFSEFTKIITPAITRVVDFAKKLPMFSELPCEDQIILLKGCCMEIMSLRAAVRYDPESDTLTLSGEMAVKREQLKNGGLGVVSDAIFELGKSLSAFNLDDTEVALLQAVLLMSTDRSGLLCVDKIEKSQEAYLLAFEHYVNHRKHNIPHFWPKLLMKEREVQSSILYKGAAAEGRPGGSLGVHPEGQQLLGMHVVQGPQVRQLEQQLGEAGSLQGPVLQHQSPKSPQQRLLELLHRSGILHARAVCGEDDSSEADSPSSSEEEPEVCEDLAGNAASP
# Summary of the method: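 Cell-free binding assay on extracted receptor protein, read 1 h after chemical dosing by AlphaLISA chemiluminescence; loss of signal relative to DMSO baseline marks antagonism. Primary screen ran in duplicate at 25 uM, with concentration series for actives.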
# [7] = molecular target: Androgen Receptor/SRC-1 Co-activator, AR (gene 367) (UniProt P10275); assay: OT_AR_ARSRC1_0480: Odyssey Thera (OT) 8-hour HEK293T Protein-Complementation Assay for Androgen Receptor/SRC-1 Co-activator (AID 2283354);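 note: hits raise the complementation signal above DMSO so AC50 marks enhancers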
# Summary of the method: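 Measures AR/SRC-1 binding by Venus YFP fragment complementation in HEK293T stable lines at 8 h post-dose. Imaging quantifies the 488nm nucleus/cytoplasm ratio in ≥400 cells; DMSO defines baseline.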
# [8] = molecular target: Agonist Androgen Response Element (ARE), AR (gene 367) (UniProt P10275); assay: OT_AR_ARELUC_AG_1440: Odyssey Thera (OT) 24-hour CHO-K1 Luciferase Assay for Agonist Androgen Response Element (ARE) (AID 2283379)
# Chain of Agonist Androgen Response Element (ARE), AR (gene 367) (P10275 whole entry, looked up): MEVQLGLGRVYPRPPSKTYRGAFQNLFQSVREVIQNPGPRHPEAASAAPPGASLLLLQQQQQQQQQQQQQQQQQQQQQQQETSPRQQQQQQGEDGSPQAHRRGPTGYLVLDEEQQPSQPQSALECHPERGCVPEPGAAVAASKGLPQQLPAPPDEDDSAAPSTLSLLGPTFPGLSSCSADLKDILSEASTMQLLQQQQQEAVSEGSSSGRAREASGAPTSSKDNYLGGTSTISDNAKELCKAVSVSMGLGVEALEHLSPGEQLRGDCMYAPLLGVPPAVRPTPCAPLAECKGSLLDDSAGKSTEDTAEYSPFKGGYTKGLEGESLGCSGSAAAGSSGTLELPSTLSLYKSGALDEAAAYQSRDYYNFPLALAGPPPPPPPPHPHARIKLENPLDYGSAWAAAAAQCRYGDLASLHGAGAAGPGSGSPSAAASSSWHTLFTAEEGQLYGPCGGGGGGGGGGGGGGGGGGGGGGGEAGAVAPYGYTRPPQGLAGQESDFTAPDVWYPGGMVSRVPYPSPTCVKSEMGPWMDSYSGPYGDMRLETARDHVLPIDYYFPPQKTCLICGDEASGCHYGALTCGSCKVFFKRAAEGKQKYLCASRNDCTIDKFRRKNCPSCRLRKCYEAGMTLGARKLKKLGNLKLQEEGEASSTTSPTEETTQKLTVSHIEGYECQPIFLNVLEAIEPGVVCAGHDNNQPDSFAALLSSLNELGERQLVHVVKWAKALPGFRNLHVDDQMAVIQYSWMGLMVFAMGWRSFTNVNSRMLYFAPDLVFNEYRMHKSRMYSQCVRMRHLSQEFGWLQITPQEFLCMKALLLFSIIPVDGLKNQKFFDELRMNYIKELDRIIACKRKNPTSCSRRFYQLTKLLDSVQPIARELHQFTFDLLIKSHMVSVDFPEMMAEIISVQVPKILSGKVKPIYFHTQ
# Summary of the method: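 Agonist mode, 24 h exposure in CHO-K1 ARE-luciferase cells; values reflect luminescence induction over vehicle.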
# [9] = molecular target: Retinoic acid receptor alpha (Homo sapiens) (UniProt P10276); assay: NVS_NR_hRAR_Antagonist: NovaScreen (NVS) Nuclear Receptor Binding Assay for human Retinoic Acid Alpha Receptor Antagonism (RAR) (AID 2283358)
# Chain of Retinoic acid receptor alpha (Homo sapiens) (P10276 whole entry, looked up): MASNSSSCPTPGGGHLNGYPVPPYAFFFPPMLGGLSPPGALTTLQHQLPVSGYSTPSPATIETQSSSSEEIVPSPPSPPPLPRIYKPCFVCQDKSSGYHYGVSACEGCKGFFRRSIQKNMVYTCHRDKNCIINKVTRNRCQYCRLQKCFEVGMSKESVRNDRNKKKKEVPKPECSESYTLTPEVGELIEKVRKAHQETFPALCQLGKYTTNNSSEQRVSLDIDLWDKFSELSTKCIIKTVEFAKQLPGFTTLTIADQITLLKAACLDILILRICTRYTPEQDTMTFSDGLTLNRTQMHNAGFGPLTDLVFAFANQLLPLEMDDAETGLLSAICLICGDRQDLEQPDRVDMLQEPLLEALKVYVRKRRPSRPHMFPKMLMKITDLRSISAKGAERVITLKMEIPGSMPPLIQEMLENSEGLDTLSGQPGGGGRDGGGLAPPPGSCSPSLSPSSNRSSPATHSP
# Summary of the method: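 TR-FRET, cell-free, antagonist format; 2 h incubation after dosing; DMSO = baseline; signal loss fitted; 25 uM duplicate primary, then conc. series.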
# [10] = molecular target: Peroxisome proliferator-activated receptor gamma (Homo sapiens) (UniProt P37231); assay: NVS_NR_hPPARg: NovaScreen (NVS) Nuclear Receptor Binding Assay for human Peroxisome Proliferator-activated Receptor gamma (PPARg) (AID 2283370)
# Chain of Peroxisome proliferator-activated receptor gamma (Homo sapiens) (P37231 whole entry, looked up): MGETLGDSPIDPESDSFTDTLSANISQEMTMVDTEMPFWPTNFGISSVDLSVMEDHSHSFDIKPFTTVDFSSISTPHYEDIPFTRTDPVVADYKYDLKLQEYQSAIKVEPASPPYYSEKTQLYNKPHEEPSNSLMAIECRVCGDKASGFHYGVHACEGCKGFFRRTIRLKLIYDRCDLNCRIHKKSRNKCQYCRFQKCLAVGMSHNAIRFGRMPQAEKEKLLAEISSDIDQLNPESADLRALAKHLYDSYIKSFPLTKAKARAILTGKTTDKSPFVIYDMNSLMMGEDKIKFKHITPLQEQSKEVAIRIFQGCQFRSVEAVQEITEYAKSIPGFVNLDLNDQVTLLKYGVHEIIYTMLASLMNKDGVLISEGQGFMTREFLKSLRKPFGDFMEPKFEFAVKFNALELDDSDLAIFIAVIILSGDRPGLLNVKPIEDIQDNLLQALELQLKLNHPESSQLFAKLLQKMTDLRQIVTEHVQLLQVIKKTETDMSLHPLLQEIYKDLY
# Summary of the method: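 Cell-free binding to extracted PPARg protein, read by fluorescence polarization 2 h after dosing; loss of signal relative to DMSO baseline marks displacement. Primary screen in duplicate at 25 uM, actives retested in concentration series.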
# [11] = molecular target: Retinoic acid receptor alpha (Homo sapiens) (UniProt P10276); assay: NVS_NR_hRARa_Agonist: NovaScreen (NVS) Nuclear Receptor Binding Assay for human Retinoic Acid Alpha Receptor Agonism (RAR) (AID 2283361)
# Summary of the method: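 Readout is time-resolved fluorescence resonance energy transfer after a 2 h exposure of cell-free extracted receptor protein. Initial testing used 25 uM in duplicate, with concentration-response follow-up for active chemicals.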
# [12] = molecular target: Estrogen receptor (Homo sapiens) + Estrogen receptor beta (Homo sapiens) (UniProt P03372+Q92731); assay: OT_ER_ERaERb_1440: Odyssey Thera (OT) 24-hour HEK293T Protein-Complementation Assay for Estrogen Receptor-alpha/-beta Homodimer (AID 2283356);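 note: heteromer of ER alpha and ER beta binding domains; hits raise reporter fluorescence and both agonists and antagonists give an increase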
# Summary of the method: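 HEK293T cells stably expressing a PCA pair of ERα LBD (aa 310-547) and ERβ LBD (aa 263-489) were dosed for 24 h. Fluorescence intensity increase versus DMSO vehicle was fitted as gain-of-signal.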
# [13] = molecular target: Estrogen receptor (Homo sapiens) (UniProt P03372); assay: OT_ERa_GFPERaERE_0480: Odyssey Thera (OT) 8-hour HeLa Transcription Induction Assay for Estrogen Receptor (AID 2283381; active = hit-call score of the fitted dose curve at least 0.9, where 1 is the maximum; inactive = score below 0.9)
# Chain of Estrogen receptor (Homo sapiens) (P03372 whole entry, looked up): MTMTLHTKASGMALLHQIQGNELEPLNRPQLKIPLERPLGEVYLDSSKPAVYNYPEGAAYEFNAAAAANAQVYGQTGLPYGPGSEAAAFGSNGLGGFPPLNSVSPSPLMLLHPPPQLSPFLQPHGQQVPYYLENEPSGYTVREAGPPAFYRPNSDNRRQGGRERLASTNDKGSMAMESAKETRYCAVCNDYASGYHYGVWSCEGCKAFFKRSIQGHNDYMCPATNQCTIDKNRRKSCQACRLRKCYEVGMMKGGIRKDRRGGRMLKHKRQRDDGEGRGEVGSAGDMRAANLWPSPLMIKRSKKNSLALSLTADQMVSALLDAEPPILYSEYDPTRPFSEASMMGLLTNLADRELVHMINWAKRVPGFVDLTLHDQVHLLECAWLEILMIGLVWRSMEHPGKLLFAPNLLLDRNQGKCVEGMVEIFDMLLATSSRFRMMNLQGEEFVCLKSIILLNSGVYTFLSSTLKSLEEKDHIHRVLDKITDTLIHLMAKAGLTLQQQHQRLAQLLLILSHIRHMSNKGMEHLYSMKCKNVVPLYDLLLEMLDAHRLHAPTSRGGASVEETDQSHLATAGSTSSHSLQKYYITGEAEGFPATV
# Summary of the method: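 Fluorescent reporter signal, imaged by microscopy and scored with image-analysis algorithms, was taken 8 h after chemical dosing of HeLa cells; activity was fitted upward relative to DMSO.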
# [14] = molecular target: mouse Estrogen Receptor alpha (Era), Esr1 (gene 13982) (UniProt P19785); assay: NVS_NR_mERa: NovaScreen (NVS) Nuclear Receptor Binding Assay for mouse Estrogen Receptor alpha (Era) (AID 2283378);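 note: hit means loss of bound radioligand signal relative to DMSO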
# Summary of the method: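 Cell-free radioligand binding with extracted mouse Era protein; competitive displacement of radiolabelled ligand, read by filter-based scintillation counting 18 hours after dosing. Loss of signal versus DMSO baseline taken as binding; single screening concentration 25 uM, actives followed in concentration series.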
# [15] = molecular target: guinea pig Sigma Receptor, Non-selective Binding, SIGMAR1 (gene 100135589) (UniProt Q60492); assay: NVS_OR_gSIGMA_NonSelective: NovaScreen (NVS) Nuclear Receptor Binding Assay for guinea pig Sigma Receptor, Non-selective Binding (AID 2283367)
# Summary of the method: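 gp brain membr., radioligand displacement, 1 h, filtration + scint. counting; DMSO = baseline; 25 uM x2 primary, conc.-response confirm.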
smiles,measurement,setting,value
CC(C)c1ccccc1O,outcome,[1],inactive
same,outcome,[2],inactive
same,outcome,[3],inactive
Oc1c(Cl)cc(Cl)c(Cl)c1Cc1c(O)c(Cl)cc(Cl)c1Cl,outcome,[4],inactive
same,outcome,PGR (gene 5241),inactive
same,AC50,[5],2.06 µM (active)
CCCCCCCCN1CCCC1=O,outcome,[1],inactive
same,outcome,[2],inactive
same,outcome,[3],inactive
OC[C@H]1O[C@@H]2O[C@H]3[C@H](O)[C@@H](O)[C@@H](O[C@H]4[C@H](O)[C@@H](O)[C@@H](O[C@H]5[C@H](O)[C@@H](O)[C@@H](O[C@H]6[C@H](O)[C@@H](O)[C@@H](O[C@H]7[C@H](O)[C@@H](O)[C@@H](O[C@H]8[C@H](O)[C@@H](O)[C@@H](O[C@H]9[C@H](O)[C@@H](O)[C@@H](O[C@H]1[C@H](O)[C@H]2O)O[C@@H]9CO)O[C@@H]8CO)O[C@@H]7CO)O[C@@H]6CO)O[C@@H]5CO)O[C@@H]4CO)O[C@@H]3CO,outcome,[1],inactive
same,outcome,[6],inactive
same,AC50,[2],4.18 µM (active)
same,outcome,[3],inactive
Nc1ccc(N)c2c1C(=O)c1ccccc1C2=O,outcome,[7],inactive
same,outcome,[1],inactive
same,outcome,[6],inactive
same,AC50,[8],1.71 µM (active)
same,outcome,[3],inactive
Cc1ccc(S(=O)(=O)Oc2ccc(N=Nc3ccc(-c4ccc(N=Nc5c(O)ccc6cc(S(=O)(=O)O)cc(S(=O)(=O)O)c56)c(C)c4)cc3C)cc2)cc1,outcome,[7],inactive
same,outcome,[1],inactive
same,outcome,[9],inactive
same,AC50,[6],3.09 µM (active)
same,AC50,[2],0.701 µM (active)
same,AC50,[5],0.463 µM (active)
same,outcome,[10],inactive
same,outcome,[3],inactive
CCCCC1CCC(O)CC1 (centres undefined),outcome,[7],inactive
Cc1cc(S(=O)(=O)O)ccc1N=Nc1c(O)ccc2ccccc12,outcome,[1],inactive
same,AC50,[11],23.5 µM (active)
same,AC50,[6],17.6 µM (active)
same,outcome,[3],inactive
[O-]n1ccccc1=S.[O-]n1ccccc1=S.[Zn+2],outcome,[1],inactive
same,outcome,[11],inactive
same,AC50,[6],1.1 µM (active)
same,outcome,[3],inactive
COc1ccccc1N=Nc1c(S(=O)(=O)O)cc2cc(S(=O)(=O)O)cc(NC(C)=O)c2c1O,outcome,[1],inactive
same,AC50,[6],8.29 µM (active)
same,outcome,[10],inactive
same,outcome,[3],inactive
BrCc1cccc(Oc2ccccc2)c1,outcome,[7],inactive
same,AC50,[1],60.7 µM (active)
same,outcome,[8],inactive
same,AC50,[3],56.3 µM (active)
CCc1cc(Cc2cc(CC)cc(C(C)(C)C)c2O)c(O)c(C(C)(C)C)c1,AC50,[7],15.8 µM (active)
same,outcome,[1],inactive
same,outcome,[10],inactive
same,outcome,[8],inactive
same,outcome,[3],inactive
CCCCCCCCCCCCCCN(CCO)CCO,outcome,[1],inactive
same,outcome,[9],inactive
same,outcome,[2],inactive
O=C(Nc1ccc2c(O)c(N=Nc3ccc(N=Nc4ccc(S(=O)(=O)O)cc4)cc3)c(S(=O)(=O)O)cc2c1)c1ccccc1,outcome,[12],inactive
same,outcome,[1],inactive
same,AC50,[6],9.08 µM (active)
same,AC50,[2],1.19 µM (active)
same,outcome,[10],inactive
same,outcome,[3],inactive
same,outcome,[13],inactive
CCc1ccc(O)cc1,outcome,[7],inactive
same,outcome,[1],inactive
same,outcome,[2],inactive
same,outcome,[8],inactive
same,outcome,[3],inactive
CSCCC=O,outcome,[1],inactive
same,outcome,[2],inactive
same,outcome,[10],inactive
same,outcome,[3],inactive
CCCCCCCCC=CCCCCCCCC1=NCCN1CCO,AC50,[7],23.3 µM (active)
same,outcome,[1],inactive
same,AC50,[9],25 µM (active)
same,AC50,[5],7.33 µM (active)
same,outcome,[8],inactive
CCCCC(CC)COC(=O)c1ccc(O)cc1 (centres undefined),AC50,[1],0.91 µM (active)
same,outcome,[11],inactive
same,outcome,[2],inactive
same,AC50,[3],1.92 µM (active)
CC(=O)O[C@H]1C[C@@H]2CC[C@@]1(C)C2(C)C,outcome,[1],inactive
same,outcome,[10],inactive
same,AC50,[8],31.8 µM (active)
same,outcome,[3],inactive
CCCCCCCCCCCC(=O)OCC(O)CO (centres undefined),outcome,[12],inactive
same,outcome,[1],inactive
same,outcome,[10],inactive
same,AC50,[14],6.68 µM (active)
same,outcome,[3],inactive
same,outcome,[13],inactive
CC(C=O)Cc1ccc(C(C)(C)C)cc1 (centres undefined),outcome,[7],inactive
same,outcome,[1],inactive
same,AC50,[15],2.97 µM (active)
same,outcome,[3],inactive
CC(=O)CC(=O)Nc1ccccc1,outcome,[4],inactive
C[C@H]1O[C@@H](O[C@H]2[C@@H](O)C[C@H](O[C@H]3[C@@H](O)C[C@H](O[C@H]4CC[C@@]5(C)[C@H](CC[C@@H]6[C@@H]5C[C@@H](O)[C@]5(C)[C@@H](C7=CC(=O)OC7)CC[C@]65O)C4)O[C@@H]3C)O[C@@H]2C)C[C@H](O)[C@@H]1O,outcome,[7],inactive
same,outcome,[1],inactive
same,outcome,[10],inactive
same,outcome,[8],inactive
same,outcome,[3],inactive
COc1ccc(N=Nc2cc(C)c(N=Nc3ccc(S(=O)(=O)O)cc3)cc2OC)cc1,outcome,[1],inactive
same,AC50,[2],8.57 µM (active)
same,outcome,[10],inactive
same,outcome,[3],inactive
O=C1NC2NC(=O)NC2N1 (centres undefined),AC50,[1],22.1 µM (active)
same,outcome,[2],inactive
same,AC50,[3],7.06 µM (active)
OCc1cccc(Oc2ccccc2)c1,outcome,[7],inactive
same,AC50,[1],47.7 µM (active)
same,outcome,[8],inactive
same,AC50,[3],59.1 µM (active)
CCCCCCCCCCCCCC(=O)OCC(O)CO (centres undefined),outcome,[7],inactive
same,outcome,[1],inactive
same,outcome,[8],inactive
same,outcome,[3],inactive
CCCCC(CC)COC(C)=O (centres undefined),outcome,[1],inactive
same,outcome,[2],inactive
same,outcome,[3],inactive
C=C1CC[C@H](O)C/C1=C/C=C1\CCC[C@]2(C)[C@@H]([C@H](C)/C=C/[C@H](C)C(C)C)CC[C@@H]12,outcome,[1],inactive
same,AC50,[2],12 µM (active)
same,outcome,[10],inactive
same,outcome,[3],inactive
CC(CN=Cc1ccccc1O)N=Cc1ccccc1O (centres undefined),outcome,[1],inactive
same,outcome,[6],inactive
same,outcome,[3],inactive
O=C(CC(=O)c1ccccc1)c1ccccc1,outcome,[1],inactive
same,outcome,[11],inactive
same,AC50,[3],85.9 µM (active)
CCCCCCCCSCCO,outcome,[7],inactive
same,outcome,[8],inactive
Clc1ccc(C(c2ccccc2Cl)C(Cl)Cl)cc1 (centres undefined),AC50,[1],3.87 µM (active)
same,outcome,[2],inactive
same,AC50,[3],5.53 µM (active)
